Out of some 270,000 compounds screened, about 5,800 (2.1%) were called active. Where a call stands in place of a potency, no number is given. About 16% were inconclusive and are not listed. The call rests on the fitted dose curve; in most records, active means well fitted inhibition curve with a large enough effect; inconclusive means small, poorly fitted or top-dose-only effect; inactive means flat fitted curve, though single readings scatter. Many of the other results were omitted from the sample, so actives are more common in it than they were.
target: Microtubule-associated protein tau (Homo sapiens) (UniProt P10636); test: qHTS for Inhibitors of Tau Fibril Formation, Thioflavin T Binding; conditions: recombinant tau K18 P301L (four-repeat tau fragment), heparin-induced fibrillization, ThT fluorescence; series mostly up to 57.4 µM; further: nearly all actives have a fitted effect of over 55% in size
How it was run: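 Aggregation was driven by heparin (20 uM final) acting on recombinant tau […] bearing P301L in 100 mM sodium acetate pH 7; fibrils were detected with Thioflavin T.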
Potency means the concentration at half of the fitted maximal effect.

Microtubule-associated protein tau (Homo sapiens), sequence (P10636 561-689 P618L limits assumed): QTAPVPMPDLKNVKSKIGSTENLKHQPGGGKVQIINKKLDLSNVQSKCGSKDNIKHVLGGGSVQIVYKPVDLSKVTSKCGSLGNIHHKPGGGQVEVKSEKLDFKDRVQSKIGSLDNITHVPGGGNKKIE

Structure (SMILES) | Potency
CCC1=C/C(=C\c2ccc3c(c2)OCO3)C(=O)S1 | 15.8 µM (active)
CCOc1ccc(C(NC(=O)c2cc(OC)c(OC)c(OC)c2)c2cc(Cl)c3cccnc3c2O)cc1 (centres undefined) | inactive
CCCCN(CC)CCCNC(=O)Cn1ncc2c([nH]c3ccc(C)cc32)c1=O | inactive
CCOC(=O)C1=C(C)NC(=O)NC1c1ccccc1 (centres undefined) | inactive
O=C(NCC(c1cccnc1)N1CCc2ccccc21)c1cccc(C(F)(F)F)c1 (centres undefined) | inactive
O=C(Nc1ccc(Br)cc1)c1ccc(Br)c(S(=O)(=O)NCc2ccccc2)c1 | inactive
CC(C)OC(=O)c1c(NC(=O)c2ccco2)sc2c1CCCC2 | inactive
Cc1ccc(CNC(=O)CSc2c(C)cnc3c2c(=O)n(C)c(=O)n3C)cc1 | inactive
CN(C(=O)CSc1nc2ccccc2n1Cc1ccccc1C#N)c1ccccc1 | inactive
O=[N+]([O-])c1cccc2ncccc12 | inactive
Cc1ccc(N(C)C(=O)C2CCN(S(=O)(=O)c3ccc4c(c3)CCCN4C(=O)C3CCC3)CC2)cc1 | inactive
CSc1nc(Nc2ccc(F)cc2)cc(-c2ccccc2)n1 | inactive
O=C(CN1C2=NCCN2c2ccccc21)c1cccs1 | inactive
CC1CCN(c2ccc([N+](=O)[O-])cc2C(N)=O)CC1 | inactive
Cc1cc(-c2n[nH]c(=S)n2/N=C/C(Br)=C/c2ccccc2)n[nH]1 | 12.6 µM (active)
CCCN(CCC)C(=O)Cn1c(=O)n(-c2ccc(Cl)cc2)c(=O)c2c3c(sc21)CCCCC3 | inactive
COc1cccc(C(=O)NC(=O)Nc2ccc(-c3cc(C(F)(F)F)nn3-c3ccccc3)cc2)c1 | inactive
CCOc1ccc(/C(O)=C2\C(=O)C(=O)N(c3ccc(OC)cc3)C2c2ccccc2[N+](=O)[O-])cc1 (centres undefined) | 5.01 µM (active)
O=[N+]([O-])c1cc(S(=O)(=O)Nc2cccc(Cl)c2)ccc1N=Nc1c(O)[nH]c2ccccc12 | 10 µM (active)
Cc1ccc(-n2ncc3c(N4CCC(C(N)=O)CC4)ncnc32)cc1 | inactive
COc1cc(/C=N/Nc2nc3ccccc3s2)ccc1O | 5.62 µM (active)
COc1ccc(C2=NN(c3nc4ccccc4s3)C(=O)C2)cc1 | 10 µM (active)
O=c1c(NCc2cccs2)nccn1-c1ccccc1 | inactive
Cc1ccc(C(=O)Nc2nnc(-c3cccs3)s2)cc1C | inactive
COc1ccc(-c2noc(-c3ccc(N4CCN(c5ccccc5)CC4)c([N+](=O)[O-])c3)n2)cc1OC | inactive

Structure (SMILES) | Potency
CCC(=O)Nc1cccc(-c2nc3cc(C)ccc3o2)c1 | inactive
Cc1ccc(C(=O)c2ccc(N3CCN(C)CC3)c([N+](=O)[O-])c2)cc1 | inactive
Cc1ccc(C(=O)Cn2cc([N+](=O)[O-])nc2C)cc1 | inactive
CCCNC(=O)C1CC(=O)N(c2ccc(OCC(=O)Nc3cccc(C)c3C)cc2)C1 (centres undefined) | inactive
COc1ccc(S(=O)(=O)Nc2ccc(O)c(Sc3nc4ccccc4s3)c2)cc1 | inactive
CCOC(=O)c1c(C)[nH]c(C)c1S(=O)(=O)NCC(=O)NCc1cccc(C)c1 | inactive
CCOc1cccc(NC(=O)c2ccc(F)c(S(=O)(=O)N(CC)c3cccc(C)c3)c2)c1 | inactive
COc1cccc(N2CCN(S(=O)(=O)c3ccc4c(c3)CCCN4C(C)=O)CC2)c1 | inactive
CCCOc1cccc(C(=O)Nc2cccc(NC(=O)c3ccc(C(C)(C)C)cc3)c2)c1 | inactive
O=C(Nn1c(-c2ccccc2)nc2ccccc2c1=O)c1ccc([N+](=O)[O-])cc1 | inactive
Cc1cccc(C2CC(=O)Oc3c2c(=O)n(C)c2ccccc32)c1 (centres undefined) | inactive
O=C(/C=C/Nc1ccccc1OC(F)(F)F)C(F)(F)F | inactive
COc1ccccc1CNc1nccn(-c2ccc(F)cc2)c1=O | inactive
Clc1ccccc1CSc1nnc(-c2ccco2)c(-c2ccco2)n1 | 17.8 µM (active)
CC(=O)Nc1cccc(/C(C)=N/NC(=O)c2ccccc2Cl)c1 | inactive
CC(C)(C)OC(=O)NCCCC1=CC2=CC(=O)C(C)(OC(=O)c3ccco3)C(=O)C2=CO1 (centres undefined) | inactive
Cc1ccc(Nc2c(-c3ccc(N(C)C)cc3)nc3nc[nH]n23)cc1 | 14.1 µM (active)
Cc1c(C(=O)N2CCCC2)oc2c1-c1nn(CC(=O)NCc3ccc(OC(C)C)cc3)cc1CC2 | inactive
CC(C)(C)c1ccc(S(=O)(=O)Nc2ccc(O)c(Sc3nc4ccccc4s3)c2)cc1 | inactive
CCOC(=O)Cc1csc(NC(=O)CSc2nc(C)cc(=O)[nH]2)n1 | 28.2 µM (active)
Nc1c(C(=O)c2cccs2)sc2nsc(SCCN3CCCCC3)c12 | 4.47 µM (active)
CCc1ccccc1NC(=O)Cn1c(=O)n(CC2CCC(C(=O)NCCc3ccccc3)CC2)c(=O)c2ccccc21 (centres undefined) | inactive
O=C(Nc1ccc2nc(SCC(=O)N3CCCc4ccccc43)sc2c1)c1ccc(Cl)cc1 | inactive
COc1ccc(CNC(=O)c2cc3c(s2)-c2ccccc2OC3)cc1 | inactive
Cc1cc2c(cc1S(=O)(=O)CCC(=O)Nc1ccc(OC(F)(F)F)cc1)OCC(=O)N2 | inactive

Structure (SMILES) | Potency
Cc1ccccc1C(=O)Nc1cc(C)c(O)c(-c2nc3ccccc3o2)c1 | inactive
CCc1ccc(CNC(=O)c2ccc(CS(=O)c3ccc(Br)cc3)o2)cc1 (centres undefined) | inactive
O=C(Cn1c(-c2cccs2)cc2ccccc21)NCCc1ccc(Cl)cc1 | inactive
CCOC(=O)N1CCN(CC(=O)Nc2cc(C)nn2-c2nc3ccccc3s2)CC1 | inactive
O=C(c1ccccc1)c1ccc(OCC(O)CN2CCCC2)cc1 (centres undefined) | inactive
COc1ccc(CNC(=O)C(C)n2nc(C)c3c(C)n(-c4ccccc4)nc3c2=O)c(OC)c1 (centres undefined) | inactive
O=C1C(c2ccccn2)=[N+]([O-])c2ccccc21 | 3.98 µM (active)
N#Cc1c(NC(=O)CCCl)sc2c1CCCCC2 | inactive
CCOC(=O)/C(=N\Nc1ccccc1[N+](=O)[O-])c1csc(Nc2ccccc2)n1 | 5.01 µM (active)
Cc1nc(N2CCOCC2)nc2c1CCCC2 | inactive
CCc1ccc(/C=C2\SC(N3CCOCC3)=NC2=O)cc1 | inactive
COc1ccc(/C=C2\SC(=S)N(CC(=O)NNC(=O)c3ccncc3)C2=O)cc1 | inactive
N#Cc1ccccc1Cn1cnc2nc3c(cc2c1=O)CCCC3 | inactive
CC(=O)N1CCN(c2ccc(NCc3ccc(C(C)C)cc3)cc2)CC1 | 12.6 µM (active)
Cc1cc(C)cc(NS(=O)(=O)c2cc3c(cc2C)NC(=O)CO3)c1 | inactive
O=C(c1ccncc1)c1ccc([N+](=O)[O-])cc1 | inactive
Brc1ccc(-c2csc(N/N=C/c3ccc4c(c3)OCO4)n2)cc1 | 4.47 µM (active)
COc1ccccc1-c1nc(SC)n[nH]1 | inactive
CCOCCCNC(=O)c1cc2c(=O)n3ccccc3nc2s1 | inactive
CCC(=O)Nc1ccc(C)cc1-c1nc2ccccc2n(Cc2ccccc2)c1=O | inactive
Cc1ccc(Cl)cc1N(C)C(=O)C1CCCN(c2ncnc3onc(-c4ccc(F)cc4)c23)C1 (centres undefined) | inactive
O=C(CSc1cn(CC(=O)N2CCOCC2)c2ccccc12)Nc1ccccc1 | inactive
CC1=C(C(=O)Nc2ccccc2)C(c2ccco2)C(C#N)=C(SCC(N)=O)N1 (centres undefined) | inactive
CCCc1nn2c(=O)cc(COC(=O)c3ccc(NC(=O)C(C)Oc4ccccc4)cc3)nc2s1 (centres undefined) | inactive
CC/C(=N/Nc1ccccc1)c1cnnc(SC)n1 | 7.08 µM (active)

Structure (SMILES) | Potency
Cn1c(=O)sc2cc(NS(=O)(=O)c3ccc(C(C)(C)C)cc3)ccc21 | inactive
COc1ccc2c(c1OC)C(=O)OC2Nc1nc(-c2ccccc2)cs1 (centres undefined) | 17.8 µM (active)
CCCCc1nn2c(=O)cc(COC(=O)c3ccc(NC(=O)c4ccccc4C)cc3)nc2s1 | inactive
COc1ccc(NC(=O)CCCc2nnc3n(CCC(C)C)c(=O)c4sccc4n23)c(OC)c1 | inactive
Cc1ccc(-c2nc(C)sc2CC(=O)O)cc1 | inactive
Cc1ccc(CN2CCC(CNC(=O)c3cnn(-c4ccc(C)cc4)c3C3CCN(C(=O)OC(C)(C)C)CC3)CC2)cc1 | inactive
O=C(Nc1ccccc1)Nc1ccccc1C(=O)NCc1ccco1 | inactive
Cc1cc(NC(=O)CN2CCCC(C)C2)n(-c2nc3ccccc3s2)n1 (centres undefined) | inactive
CCOc1cc(C(=O)Nc2nnc3n2CCS3)cc(OCC)c1OCC | inactive
Nc1ncc(S(=O)(=O)Nc2ccc(OC(F)(F)F)cc2)cn1 | inactive
CN(C)c1ccc(/C=N/NC(=O)c2ccc(Cn3cc(Br)cn3)o2)cc1 | 12.6 µM (active)
O=C(NC1CC1)c1ccc2c(c1)NC(=O)c1ccccc1S2 | inactive
COC(=O)c1[nH]c2ccccc2c1NS(=O)(=O)c1ccc(OC)cc1OC | inactive
CCc1ccc(CNCc2c(C(=O)O)n(Cc3ccc(F)cc3Cl)c3cc(OC)ccc23)cc1 | inactive
COc1ccc(N2C(=O)CC(Nc3ccc(F)cc3)C2=O)c([N+](=O)[O-])c1 (centres undefined) | inactive
CCc1ccc2ncc3c(-c4ccc(C)cc4)nn(CC(=O)NCc4ccccc4)c3c2c1 | inactive
Cc1nc2nc(SCC(=O)NC3CCC(C)CC3)nn2c(C)c1Cc1ccccc1Cl (centres undefined) | inactive
O=C(CCCN1C(=O)/C(=C\c2ccccc2)SC1=S)Nc1ccccc1O | inactive
CC(c1ccco1)N(C(=O)COc1ccccc1[N+](=O)[O-])c1ccccn1 (centres undefined) | inactive
CCOC(=O)c1sc(NC(=O)c2ccncc2)nc1C | inactive
COc1ccc2c(Sc3ccc(C)cc3)c(C(=O)NC(C)c3ccccc3)[nH]c2c1 (centres undefined) | inactive
Cc1ccc(Cc2nc3ccccc3nc2SCC(=O)Nc2cccc(C(F)(F)F)c2)cc1 | inactive
COc1ccc(NC(=O)CSc2nccn2Cc2ccc3c(c2)OCO3)cc1 | inactive
Fc1ccc(Nc2nnns2)cc1 | 28.2 µM (active)
